# Measured values taken from publication PMC5540273 (PLoS ONE, 2017).
# Key:
# Settings in all cases: concentration: 1 μM, replicates: in singlicate; n = 1
# [1] = tested on: CSNK1A1L
# [2] = tested on: CSNK1A1
# [3] = tested on: CSNK1D
# [4] = tested on: CSNK1E
# [5] = tested on: CSNK1G1
# [6] = tested on: CSNK1G2
# [7] = tested on: CSNK1G3
# [8] = tested on: CSNK2A1
# [9] = tested on: CSNK2A2
# [10] = tested on: T1, CTK
# T1 construct: gene MATK
# [11] = tested on: DAPK1
# [12] = tested on: DAPK2
# [13] = tested on: DAPK3
# [14] = tested on: T2, DCAMKL1
# T2 construct: gene DCLK1
# [15] = tested on: T3, DCAMKL2
# T3 construct: gene DCLK2
# [16] = tested on: T4, DCAMKL3
# T4 construct: gene DCLK3
# [17] = tested on: DDR1
# [18] = tested on: DDR2
# [19] = tested on: T5, DLK
# T5 construct: gene MAP3K12
# [20] = tested on: T6, DMPK2
# T6 construct: gene CDC42BPG
# 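Further: KINOMEscan kinase panel screen.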
Structure (SMILES),%Inh [1],%Inh [2],%Inh [3],%Inh [4],%Inh [5],%Inh [6],%Inh [7],%Inh [8],%Inh [9],%Inh [10],%Inh [11],%Inh [12],%Inh [13],%Inh [14],%Inh [15],%Inh [16],%Inh [17],%Inh [18],%Inh [19],%Inh [20]
Fc1ccc(-c2nn3c(OCC(F)(F)F)cccc3c2-c2ccncc2)cc1 [GW514784],35%,92.9%,96.4%,99%,0%,0%,16%,0%,0%,0%,0%,0%,0%,0%,0%,36%,80%,81%,40%,95.3%
Cc1cn2c(=O)cc(N3CCOCC3)nc2n1Cc1cccc(Cl)c1Cl [GSK2334006],29%,48%,43%,45%,17%,6%,26%,11%,18%,0%,13%,19%,22%,0%,0%,0%,30%,14%,21%,15%
CN(C1=C(c2ccccc2)C(=O)NC1=O)c1ccccc1 [SB-334860],0%,0%,19%,17%,7%,0%,22%,1%,21%,0%,26%,0%,8%,19%,11%,0%,0%,4%,9%,12%
Cc1c(Cn2c(C)nn3c(=O)cc(N4CCOC(C)C4)nc23)cccc1C(F)(F)F (centres unmarked) [GSK2344444],0%,0%,0%,0%,0%,0%,18%,12%,9%,2%,2%,0%,0%,0%,0%,21%,14%,0%,0%,0%
CN1c2ccc(CNc3ccc(F)cc3)cc2-c2c(cnn2C)S1(=O)=O,0%,1%,0%,0%,0%,0%,0%,0%,0%,0%,11%,0%,0%,14%,0%,0%,4%,35%,0%,0%
Cc1ccc(C(=O)NCC(N)=O)cc1-n1c(C)cc(OCc2ccc(F)cc2F)c(Br)c1=O,26%,25%,19%,0%,22%,10%,8%,0%,0%,0%,0%,0%,15%,3%,17%,19%,15%,3%,0%,0%
Fc1ccc(-c2ncn(CCCN3CCOCC3)c2-c2cccnc2)cc1 [SB-211743],0%,22%,4%,24%,0%,0%,17%,0%,0%,32%,9%,0%,28%,19%,6%,3%,0%,24%,0%,0%
Nc1nccc(-c2c(-c3ccc(F)cc3)ncn2C2CCN(CC(F)(F)F)CC2)n1 [SB-236560],2%,92.7%,86%,96.6%,0%,1%,0%,0%,0%,7%,20%,0%,0%,0%,0%,18%,90.8%,76%,17%,12%
CCc1nc(-c2cccc(C)c2)c(-c2ccnc(NCc3ccccc3)c2)s1,11%,8%,29%,8%,0%,0%,0%,0%,0%,17%,2%,10%,0%,10%,8%,0%,14%,18%,0%,5%
COc1ccc(S(=O)(=O)NC2CCN(c3cc(C)nc(Nc4cccc(C#N)c4)n3)CC2)cc1.O=C(O)C(F)(F)F [GSK1653539],0%,0%,19%,54%,12%,0%,30%,0%,4%,0%,0%,0%,23%,0%,0%,34%,0%,9%,0%,0%
